# Source: PubChem (several laboratories)
# Bcl-xL primary – inhibitors of human Bcl-xL, primary screen, biochemical, fluorescence polarization, HTS | GST-Bcl-xL / FITC-Bim BH3 peptide fluorescence polarization | inhibition, % at 10.9 µM | hit rate 0.7% among 320,000;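 active = inhibition above the mean of all tested compounds plus 3 SD, cutoff set per campaign, cut at about 30% in these data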;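 note: inhibitors lower millipolarization by displacing the labeled peptide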
# MCL1 BIM primary – inhibitors of MCL1 binding to BIM-BH3, primary screen, biochemical, fluorescence polarization | Induced myeloid leukemia cell differentiation protein Mcl-1 (Homo sapiens), Q07820 | GST-MCL1 / FITC-Bim-BH3 fluorescence polarization | inhibition, % at 10.9 µM | hit rate 0.68% among 320,000 | AID 2057, 2009;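 active = inhibition above the mean inhibition of all tested compounds plus 3 SD, set per campaign, cut at about 40% in these data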;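 note: higher means more loss of mP so more displacement of Bim peptide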
# GLD-1 RNA inh – GLD-1/TGE RNA complex disruptors, primary screen, biochemical, fluorescence polarization. purified GLD-1 + fluorescein TGE RNA. inhibition, % at 5.96 µM. hit rate 0.44% among 320,000. AID 2280, 2010;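 active = percent inhibition above a per-plate cutoff, the plate mean of test compounds plus 3 SD, cut at about 30% in these data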
# Target sequence (Q17339 whole entry, looked up): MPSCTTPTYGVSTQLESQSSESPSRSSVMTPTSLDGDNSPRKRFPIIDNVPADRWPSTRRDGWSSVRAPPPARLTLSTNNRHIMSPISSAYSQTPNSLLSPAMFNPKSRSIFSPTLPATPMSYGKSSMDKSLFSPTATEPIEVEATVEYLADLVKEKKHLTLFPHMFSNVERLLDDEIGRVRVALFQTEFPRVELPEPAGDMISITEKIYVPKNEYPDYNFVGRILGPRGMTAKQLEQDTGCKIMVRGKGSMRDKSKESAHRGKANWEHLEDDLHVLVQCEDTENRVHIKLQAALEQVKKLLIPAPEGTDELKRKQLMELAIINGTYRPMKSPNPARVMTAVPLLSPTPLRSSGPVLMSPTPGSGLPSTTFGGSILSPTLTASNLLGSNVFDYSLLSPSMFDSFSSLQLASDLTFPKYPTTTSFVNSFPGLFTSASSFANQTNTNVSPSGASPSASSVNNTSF
# Bim-Mcl-1 – inhibitors of Bim peptide binding to Mcl-1, primary screen, biochemical, bead-based flow cytometry, multiplex; Induced myeloid leukemia cell differentiation protein Mcl-1 (Homo sapiens), Q07820; inhibition, % at 10 µM; hit rate 0.1% among 190,000; Bim peptide-Mcl-1 binding; in the data active = inhibition above about 40%
# Mcl1 Bid PPI – Mcl-1/Bid binding inhibitors, primary screen, biochemical, TR-FRET, 1536-well; TR-FRET Mcl-1/Bid-Dy647 peptide binding; inhibition, % at 21.7 µM; hit rate 0.97% among 220,000;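 active = compounds that cut the binding signal by more than half at the single screening dose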;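 note: His-tagged Mcl-1 with europium anti-His antibody binding Bid BH3 peptide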
# Mcl1-Noxa inh – Mcl-1/Noxa binding inhibitors, primary screen, biochemical, TR-FRET, 1536-well; Induced myeloid leukemia cell differentiation protein Mcl-1 (Homo sapiens), Q07820; TR-FRET Mcl-1/Noxa peptide binding, 2 h; inhibition, % at 21.7 µM; hit rate 1.5% among 220,000;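 active = compounds that cut the protein-peptide binding signal by more than 50% relative to plate controls in a single-dose test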;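 note: His-tagged Mcl-1 with rhodamine Noxa BH3 peptide and terbium anti-His antibody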
# A number is an active result; n = inactive; x = no result shown. The list is not random: actives were taken first. Their share in the collection is about 2.3%.
SMILES,Bcl-xL primary,MCL1 BIM primary,GLD-1 RNA inh,Bim-Mcl-1,Mcl1 Bid PPI,Mcl1-Noxa inh
CCOC(=O)c1c(N)sc(N)c1C(=O)OCC,n,n,n,n,n,69
CC(=O)c1ccc(S(=O)(=O)Nc2ccc(-c3ccc4nnc(C)n4n3)cc2)cc1,n,n,n,n,n,55
O=C(COC(=O)c1ccccc1C(=O)N1CCN(c2ccccc2)CC1)Nc1ccc(F)cc1,53.8,48.6,36.8,n,n,n
CC1(C)CC(=O)C=C(Nc2cccc(Cl)c2Cl)C1,n,n,n,x,x,x
O=C(COC(=O)Cc1ccc(Br)cc1)NC1CCCC1,x,x,n,x,x,x
COC(=O)c1ccccc1NC(=O)N1CSC[C@H]1C(=O)OC,n,n,n,n,n,n
CCN(CC)C(=O)CSc1nc2c(sc(=S)n2-c2ccccc2)c(=O)n1Cc1ccco1,50,n,n,n,n,n
Cc1ccc(CCN2CCN=C2Nc2ccccc2)cc1,n,n,n,x,x,x
C/C(=N\NC(=O)c1cccc([N+](=O)[O-])c1)c1ccco1,n,n,n,x,n,n
CCOc1cc(/C=C2/SC(=S)NC2=O)ccc1OC(=O)c1ccco1,n,n,n,n,n,57
Cc1cc(NC(=O)COC(=O)C2=COCCO2)c([N+](=O)[O-])cc1C,42,n,n,n,n,n
O=C(Nc1cccc(-c2csc(-c3ccccc3)n2)c1)c1cccs1,n,n,n,n,96,n
Nc1c(C(=O)NCc2ccco2)sc2nc3c(cc12)C(=O)CCC3,n,n,n,n,n,88
O=C(/C=C/c1ccc(NC(=O)c2ccccc2-c2ccccc2C(=O)O)cc1)c1ccccc1,n,n,n,x,x,x
COCCCn1c(=O)/c(=C\c2ccccc2OC(C)C)s/c1=C(/C#N)C(=O)Nc1ccc(C(=O)O)cc1,n,n,n,x,n,63
Cc1ccccc1C(=O)Nc1nnc(S(=O)(=O)N2CCCCC2)s1,n,n,n,x,x,x
CCCOc1ccc(-c2c(C(=O)N/N=C(\C)c3cccnc3)nnn2-c2nonc2N)cc1,n,n,n,x,x,x
CC(=O)C1=C(c2ccccc2)NC(=S)NC1c1ccc(O)c(O)c1 (stereo unspecified),n,n,n,n,n,52
CCOc1ccc(Nc2c3ccccc3nc3ccccc23)cc1,n,n,n,x,n,53
Cc1nn(C(=O)CCCC(=O)NCc2ccccc2)c2ccccc12,n,n,n,x,x,x
Cc1ccc2nc(-c3ccc(SCC(=O)O)nc3)[nH]c2c1,n,n,n,n,n,n
CN1CCN(c2nc(-c3cccnc3)nc3ccccc23)CC1,n,n,n,n,n,n
O=C(Nc1ccccc1[N+](=O)[O-])C1=C(O)CCn2c1nc1ccccc12,n,n,n,n,n,72
COC(=O)/C(=N/Nc1ccccc1)N1CCCc2ccccc21,n,n,n,n,95,n
O=C(NC1CCCCCCC1)c1ccc(Br)cc1,68,52,n,x,x,x
SMILES,Bcl-xL primary,MCL1 BIM primary,GLD-1 RNA inh,Bim-Mcl-1,Mcl1 Bid PPI,Mcl1-Noxa inh
CCOc1ccc(C(=O)Nc2ccc(C(=O)N3CCOCC3)cc2)c(OCC)c1,n,n,n,x,x,x
Cc1ccc2nc(N3C(=O)C(O)=C(C(=O)c4ccco4)C3c3ccc(O)cc3)sc2c1 (stereo unspecified),n,n,n,x,x,x
O=C(CSc1nc(-c2ccccc2)nc2c1Cc1ccccc1O2)Nc1ccc(C(=O)O)cc1,x,x,x,n,88,n
CC(C)(C)n1nnnc1C(c1cccnc1)N1CCN(c2cccc(C(F)(F)F)c2)CC1 (stereo unspecified),n,n,n,n,58,n
O=C1CCC/C(=N/NC(=O)c2sc3ccccc3c2Cl)C1,n,n,103,x,n,n
CC(=O)Nc1cc(NC(C)=O)cc(C(=O)OCC(=O)Nc2ccc(S(=O)(=O)NC3=NCCCCC3)cc2)c1,n,n,n,x,x,x
Cc1cc(-c2nnc(SCC(=O)Nc3cccc(Cl)c3)n2N)n[nH]1,n,n,n,x,x,x
O=C(CN1CCN(C(=O)c2ccco2)CC1)Nc1c2c(nc3c1CCC3)CCCC2,x,x,x,n,51,n
COc1ccc(N2CCN(Cc3oc(CO)cc(=O)c3O)CC2)cc1,53,42,n,n,n,n
Cc1cc(Br)ccc1OCC(=O)NNC(=O)C(=O)Nc1ccccc1,n,n,n,n,n,n
O=C(Nc1ccccc1)NC1CCS(=O)(=O)C1 (stereo unspecified),n,n,n,n,98,n
CCCCNC(=O)CN1C(=O)c2cccc(N)c2C1=O,x,x,x,n,n,n
O=[N+]([O-])c1ccc(N/N=C/c2cn(Cc3ccc(F)cc3)c3ccccc23)nc1,n,n,n,n,94,57
O=C(CCS(=O)(=O)Cc1ccccc1F)NCCc1ccc(Cl)cc1,n,n,n,x,x,x
COc1ccc(CCNC(=O)CSc2nnc3ccc(-c4ccccn4)nn23)cc1OC,n,n,n,x,x,x
CCS(=O)(=O)N1Cc2ccccc2CC1C(=O)OCC(=O)N(C(C)C)C(C)C (stereo unspecified),n,n,n,n,n,70
COCCOC(=O)c1[nH]c2c(c1C)C(=O)CC(c1ccco1)C2 (stereo unspecified),n,n,n,n,n,52
Cc1cc(SCC(=O)NC2CCCC2)nc2ccccc12,n,n,n,x,x,x
COc1ccc(Nc2nc(-c3ccccc3)c3ccccc3n2)cc1,n,n,n,n,n,n
Cc1ccc(S(=O)(=O)N/N=C/c2ccc(C#N)cc2)cc1,n,n,n,x,x,x
CC(=O)N1CCN(c2nc(-c3cccs3)nc3ccccc23)CC1,n,n,n,n,n,n
C=CCn1c(SCC(=O)Nc2sccc2C(N)=O)nc2ccc(Cl)cc2c1=O,n,n,n,n,61,n
COc1ccc(-c2noc(=O)n2CC(=O)N2CCC(Cc3ccccc3)CC2)cc1,n,n,n,n,n,n
O=C(Nc1ccc(N2CCCC2)cc1)c1cccc(F)c1,n,n,n,n,n,67.4
O=C(/C=C/c1cccs1)Nc1scc(-c2ccccc2)c1C(=O)O,x,x,x,n,93,n
COc1cc(NC(=O)Cc2cccc3ccccc23)c(C(=O)O)cc1OC,n,n,n,x,x,x
Cc1ccc(C)c(S(=O)(=O)N2CCN(C(=O)Cn3[nH]c(=O)c4ccccc4c3=O)CC2)c1,n,n,n,x,x,x
CSc1c(CC(=O)Nc2ccccc2C(F)(F)F)n(Cc2ccccc2)c2ccccc12,n,n,n,n,58,n
O=C(Oc1ccc(-c2cnc3ccccc3n2)cc1)c1cc([N+](=O)[O-])ccc1Cl,n,n,n,n,n,n
